Results reported in PubChem BioAssay (NCATS).
Inconclusive results are not listed. Unmarked numbers belong to inactive results. Activity calls are given as the source filed them. Calls come from the whole dose curve; as a rule, active = well fitted inhibition curve with a large enough effect; inconclusive = small, poorly fitted or top-dose-only effect; inactive = no such curve, though single readings can be large or run the other way.

The compounds below were run against Chromobox protein homolog 1 (Homo sapiens) (UniProt P83916) (assay: qHTS Validation Assay for Inhibitors of HP1-beta Chromodomain Interactions with Methylated Histone Tails (AID 488953; note: nearly all actives have a fitted effect of over 50% in size)). Conditions: HP1-beta chromodomain / methylated histone peptide binding assay; series mostly up to 114 µM; activity change, negative = inhibition: at the top concentration.
Chromobox protein homolog 1 (Homo sapiens), sequence (P83916 whole entry, looked up): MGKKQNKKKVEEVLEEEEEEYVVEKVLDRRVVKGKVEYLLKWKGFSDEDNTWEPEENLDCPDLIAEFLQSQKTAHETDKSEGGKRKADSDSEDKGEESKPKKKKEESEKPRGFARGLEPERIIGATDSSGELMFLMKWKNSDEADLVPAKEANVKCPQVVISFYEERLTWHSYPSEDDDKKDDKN
Source text: As our understanding of epigenetics expands, it is becoming clear that players in this field are potential targets for drug development. This area of epigenetic therapy has established applications for the treatment of cancer and neurological diseases. We have been involved in this field for a number of years and have performed high-throughput screens to identify the first small molecule inhibitors of protein methyltransferases. These methyltransferases target multiple substrates, and thus regulate many arms of an epigenetic pathway. The methylation of different substrates often generates docking sites for effector proteins that harbor binding domains (chromo, tudor, PHD, MBT and ANK repeats).
It has been proposed that the binding sites generated for different proteins by these post-translational modifcations mediate downstream effects on chromatin. Consistent with this theory, di- and tri-methylation of histone H3K9 facilitates the binding of heterochromatin protein HP1. The HP1 protein harbors a chromodomain that is responsible for the methyl-dependent interaction between HP1 and lysine 9 of histone H3. HP1 was first described in flies as a heterochromatin associated protein that can regulate gene silencing. It harbors a chromodomain that binds H3K9me3. In addition, it harbors a chromoshadow domain that interacts with a large number of proteins that are involved in heterochromatin formation and gene repression. There are three highly related HP1 isoforms. All three variants are associated with pericentric heterochromatin and it is not clear whether they have specific or redundant functions. MPP8 is also involved in the repression of gene in euchromatic regions (unpublished data) and like HP1 its chromodomain binds H3K9me3. MPP8 harbors an ankyrin repeat region that is likely involved in binding and recruiting interacting proteins with transcriptional repressive function, much like the chromoshadow domain of HP1 does.
We hypothesize that by inhibiting specific protein-protein interactions we will be able to develop compounds that block a single arm of an epigenetic pathway. The specificity attained by blocking a single protein-protein interaction will be far greater than that attained by blocking the enzyme that regulates one of many interactions.
Low-affinity protein-protein interactions (Kd in the single- to double-digit micromolar range) such as those discussed here have been very difficult to assay by traditional techniques such as fluorescence polarization or fluorescence resonance energy transfer. We have developed a sensitive chemiluminescence-based assay (Quinn, et al. 2009), which serves as the starting point for this project.
The following is a validation assay to identify lead compounds that can block methyl-dependent protein-protein interactions (specifically HP1-beta), which can be used as probes to analyze these methyl-driven interactions and perhaps even developed into targeted epigenetic therapies.
Assay Provider: Mark T. Bedford, MD Anderson
Screening Center PI: Austin, C.P.
Screening Center: NIH Chemical Genomics Center [NCGC]
To each well, 2 uL of HP1-beta protein (final 50 nM) and 1 uL biotinylated histone peptide trimethylated at Lys9 [b-H3(1-18)K9me3] (final 50 nM) was added in 1x PBS buffer, pH 7.4, containing 0.01% Tween-20 using a nanoliter dispenser. Formation of a protein-peptide complex proceeded at room temperature for 30 min. A Kalypsys pin-tool was employed to transfer 23 nL of library compound solution in DMSO to each well. Aurintricarboxylic acid (ATA) was used as an intraplate control with a 12-point titration in duplicate. Following a 30 min incubation of the protein-peptide complex with compounds at room temperature, a mixture of 40 ug/mL each streptavidin-coated donor and nickel chelate acceptor AlphaScreen beads (final 10 ug/mL) was added in a 1 uL dispense for a final volume of 4 uL. Plates were incubated protected from the light for 30 min at room temperature. […]
% is set by controls: 0 for no effect and ±100 for the full control effect; potency is the fitted concentration of half-maximal effect.

Row | Structure (SMILES) | activity change, negative = inhibition | Potency
1 | NC(N)=Nc1nc(CSCC/C(N)=N/S(N)(=O)=O)cs1 | -3.88% | 
2 | CC(=O)CCCCn1c(=O)c2c(ncn2C)n(C)c1=O | -1.01% | 
3 | CCn1cc(C(=O)O)c(=O)c2ccc(C)nc21 | -8.47% | 
4 | COc1ccccc1N1CCN(CCCNc2cc(=O)n(C)c(=O)n2C)CC1 | 15.1% | 
5 | CCCCCN(C)CCC(O)(P(=O)(O)O)P(=O)(O)O | -7.55% | 
6 | CCN(CC)CCNC(=O)c1ccc(N)cc1 | -0.027% | 
7 | COc1cccc(-c2cc(=O)c3ccccc3o2)c1N | 38.6% [at 57.1 µM] | 
8 | CN(C)CCC(c1ccccc1)c1ccccn1 (stereo unspecified) | 1.53% | 
9 | CCCNC(=O)NS(=O)(=O)c1ccc(Cl)cc1 | 51.9% [at 57.1 µM] | 
10 | CC(C)OC(=O)C(C)(C)Oc1ccc(C(=O)c2ccc(Cl)cc2)cc1 | 65.3% | 
11 | O=C(O)CCc1nc(-c2ccccc2)c(-c2ccccc2)o1 | 12.1% | 
12 | CC/C(=C(\c1ccccc1)c1ccc(OCCN(C)C)cc1)c1ccccc1 |  | 35.5 µM (active)
13 | CCN1CCC[C@H]1CNC(=O)c1cc(S(N)(=O)=O)ccc1OC | -4.76% | 
14 | CC1=C(/C=C/C(C)=C/C=C/C(C)=C/C(=O)Nc2ccc(O)cc2)C(C)(C)CCC1 |  | 39.8 µM (active)
15 | CC(=O)c1ccc(S(=O)(=O)NC(=O)NC2CCCCC2)cc1 | 0.324% | 
16 | CC(=O)O[C@]1(C(C)=O)CC[C@H]2[C@@H]3C=C(Cl)C4=CC(=O)[C@@H]5C[C@@H]5[C@]4(C)[C@H]3CC[C@@]21C | 4.06% | 
17 | CC(=O)N[C@@H](CS)C(=O)O | 6.51% | 
18 | O=C1NCC2(CCN(CCc3ccccc3)CC2)O1 | -4.87% | 
19 | CCN(CC)C(=O)c1ccc(O)c(OC)c1 | -4.49% | 
20 | O=c1cc(-c2ccc(O)cc2)oc2cc(O)cc(O)c12 | -1.56% | 
21 | O=C1NC(=O)C(c2ccccc2)(c2ccccc2)N1 | -5.1% | 
22 | O=c1c(-c2ccc(O)cc2)coc2cc(O)ccc12 | -5.07% | 
23 | C[N+](C)(C)CCCCCC[N+](C)(C)C |  | inactive
24 | CCN(CC)CCOC(=O)c1ccc(N)cc1 | -9.33% | 
25 | COC(=O)[C@@H]1[C@H]2C[C@H]3c4[nH]c5ccccc5c4CCN3C[C@@H]2CC[C@@H]1O | -12.2% | 
26 | Cc1cccc(C)c1OCC(C)N (stereo unspecified) | 16.1% | 
